# Measurements reported in PubChem BioAssay.
# The source made the active and inactive calls.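 The calls were made as follows, unless noted: active = visually confirmed hit in the image check and inhibition above 20%; inconclusive = visually confirmed hit but inhibition not above 20%; inactive = no visual hit in the image check.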
# Experiments:
# [1] = inhibitors of TNFa-induced NFkB p65 translocation, primary screen, imaging, HUVEC, MLSMR starter and 10KST1 sets (AID 438;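 active = inhibition above 20% together with a positive visual image hit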;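 also: compound added about 3h40 before a 20 min TNFalpha stimulation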;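 as to inhibition: signal is the nuclear over cytoplasmic p65 intensity ratio per well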); details: HUVEC TNFa-induced p65 nuclear translocation; cell count: measured here: nuclei count (cytotoxicity indicator), at 2.08 µM; inhibition: at 2 µM, stronger effect = higher value, 0% TNFa-plus-vehicle, 100% no-TNFa wells
# [2] = inhibitors of mutant huntingtin aggregation, primary screen, imaging, exon1htt(103Q)mCFP cells, high-content imaging (AID 483;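 active = visual image review flags a hit and inhibition of aggregation exceeds 20%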;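 also: compound exposure lasted 3 days before fixation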;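 as to nuclei count: percent of the per-plate median nuclei count of sample wells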); details: exon1htt(103Q)mCFP cell line, aggregate imaging, at 2 µM; inhibition of aggregation: stronger effect = higher value; nuclei count: measured here: cell count, toxicity
# [3] = inhibitors of E-selectin induction by TNFa, primary screen, imaging, HUVEC, immunofluorescence, MLSMR starter and 10KST1 sets (AID 487); details: HUVEC TNFalpha-induced E-selectin immunofluorescence imaging, at 2 µM; inhibition: stronger effect = higher value; nuclei count: measured here: cell number, toxicity;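 as to inhibition: signal is fraction of cell area covered by stained E-selectin grains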;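 as to nuclei count: 100% = median nuclei count of all wells on the same plate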
# [4] = target: Voltage-gated potassium channel subunit beta-2 (Rattus norvegicus) (UniProt P62483); experiment: KvBeta enzyme negative modulators, primary screen, biochemical, NADPH fluorescence (AID 622;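 active = fluorescence slope higher than the sample average by over 3 SD, cut at about -0.22 in these data, passing the limit was not always enough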;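 also: slope of raw intensity against log time taken from 70 to 1610 s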); details: recombinant KvBeta, 4-cyanobenzaldehyde reduction, at 10 µM, stronger effect = higher value
# Chain of Voltage-gated potassium channel subunit beta-2 (Rattus norvegicus) (P62483 whole entry, looked up): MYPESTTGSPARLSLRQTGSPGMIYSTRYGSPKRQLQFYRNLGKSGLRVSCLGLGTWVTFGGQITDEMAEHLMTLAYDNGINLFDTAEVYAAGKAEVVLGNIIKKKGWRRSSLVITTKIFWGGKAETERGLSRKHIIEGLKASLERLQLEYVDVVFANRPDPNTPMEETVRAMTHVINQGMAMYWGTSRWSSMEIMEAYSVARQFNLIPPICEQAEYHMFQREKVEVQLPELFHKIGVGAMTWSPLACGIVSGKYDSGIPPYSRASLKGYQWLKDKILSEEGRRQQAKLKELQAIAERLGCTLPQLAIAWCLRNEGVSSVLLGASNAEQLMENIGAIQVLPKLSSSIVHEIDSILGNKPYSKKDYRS
# [5] = target: Voltage-gated potassium channel subunit beta-2 (Rattus norvegicus) (UniProt P62483); experiment: KvBeta positive modulators, primary screen, biochemical, NADPH fluorescence (AID 623;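 active = NADPH fluorescence slope more negative than the mean of all samples by about 3 SD, 99.7% confidence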;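 also: fluorescence intensity change per second fitted from 20 to 320 s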); details: Recombinant KvBeta, NADPH fluorescence decrease slope, 10 min; at 10 µM; stronger effect = lower value
# [6] = target: Alpha-2C adrenergic receptor (Homo sapiens) (UniProt P18825); experiment: modulators of alpha2C/GIRK thallium flux, primary screen, cell-based, HEK293 alpha2C/GIRK1/2 (AID 624;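 active = fluorescence slope after compound addition differing from the mean of all screened samples at 99.7% confidence, in either direction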;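 also: slope of fluorescence ratio to pre-addition baseline per second over 15 to 24 s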); details: thallium flux BTC fluorescence, at 10 µM, actives lie on both sides
# Chain of Alpha-2C adrenergic receptor (Homo sapiens) (P18825 whole entry, looked up): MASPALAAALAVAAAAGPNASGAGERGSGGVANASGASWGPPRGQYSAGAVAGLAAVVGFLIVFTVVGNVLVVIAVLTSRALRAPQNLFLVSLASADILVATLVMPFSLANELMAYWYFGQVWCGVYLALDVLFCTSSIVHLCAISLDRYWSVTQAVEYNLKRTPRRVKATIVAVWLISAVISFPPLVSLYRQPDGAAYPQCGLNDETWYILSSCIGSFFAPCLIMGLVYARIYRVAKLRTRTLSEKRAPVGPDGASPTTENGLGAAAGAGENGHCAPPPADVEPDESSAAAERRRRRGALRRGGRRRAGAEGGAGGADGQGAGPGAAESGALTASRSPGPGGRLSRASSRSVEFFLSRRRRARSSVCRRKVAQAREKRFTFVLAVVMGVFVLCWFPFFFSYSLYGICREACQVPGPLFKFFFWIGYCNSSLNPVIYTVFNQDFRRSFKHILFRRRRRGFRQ
# [7] = inhibitors of Sendai virus-induced IRF3 signaling, primary screen, TLR/RLR signaling modifier project, cell-based, Sendai virus stimulus, luciferase, 10K MLSCN set (AID 602276;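 active = inhibition at or above 50% at 10 µM; inactive = inhibition below 50%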;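 also: firefly luciferase from ISG56 promoter only with Renilla not read in this screen; 0% = Sendai virus plus DMSO and 100% = medium plus DMSO without virus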); details: HEK293 RL24 IRF3 luciferase reporter, at 10 µM, stronger effect = higher value
# [8] = inhibitors of poly I:C-induced TLR3 signaling, primary screen, cell-based, poly I:C stimulus, luciferase, 10K MLSCN set (AID 602277;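 active = inhibition of the reporter signal at or above 50%; inactive = inhibition below 50%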); details: HEK293-TLR3 RL24 IRF3 luciferase reporter, at 10 µM, stronger effect = higher value
SMILES,cell count [1],inhibition [1],inhibition of aggregation [2],nuclei count [2],inhibition [3],nuclei count [3],fluorescence slope [4],NADPH fluorescence slope [5],slope [6],inhibition [7],inhibition [8]
CCOc1ccc(C(=O)N2CCN(c3ccccc3)CC2)cc1OCC,196,-16.9% (inactive),20.3% (inactive),97.1%,-17.5% (inactive),100%,-0.561 (inactive),9.3e-05 (inactive),0.00618 (inactive),16% (inactive),9.44% (inactive)
O=C(NCc1cccnc1)C1CCCN(S(=O)(=O)c2ccc(Cl)cc2)C1 (centres undefined),638,-48% (inactive),-4.5% (inactive),98%,-19.2% (inactive),104%,-0.601 (inactive),-4.7e-05 (inactive),0.00732 (inactive),-7.82% (inactive),-2.22% (inactive)
O=C(NCc1ccc2c(c1)OCO2)c1ccccn1,345,-2% (inactive),18.9% (inactive),100%,5.4% (inactive),122%,-0.375 (inactive),4.1e-05 (inactive),0.00534 (inactive),-23.2% (inactive),-28.1% (inactive)
Cc1ccc(-c2nc(CS(=O)CC(=O)NCCN(CC(C)C)CC(C)C)c(C)o2)cc1 (centres undefined),716,-7.2% (inactive),21.6% (inactive),134%,-18% (inactive),112%,-0.538 (inactive),-2.2e-05 (inactive),0.00425 (inactive),21.1% (inactive),30.9% (inactive)
Cc1ccc(SCC(=O)NCCN2C(=O)CSC2=O)c(C)c1,323,22.6% (inactive),-4.2% (inactive),93.3%,-98.3% (inactive),115%,-0.422 (inactive),-2.5e-05 (inactive),0.00367 (inactive),0.863% (inactive),35.6% (inactive)
CC(C)c1ncc(C(O)c2cccc3ccccc23)n1C (centres undefined),640,-10.5% (inactive),11.4% (inactive),75.8%,-10.8% (inactive),123%,-0.494 (inactive),-6.2e-05 (inactive),0.00406 (inactive),-12.7% (inactive),-7.56% (inactive)
CC(CCc1ccco1)NC(=O)Cn1ncc2c1-c1ccccc1OC2 (centres undefined),762,-3.2% (inactive),-17.9% (inactive),126%,0.8% (inactive),120%,-0.539 (inactive),-1.5e-05 (inactive),0.00662 (inactive),-1.38% (inactive),11.2% (inactive)
COC(=O)c1sc2ccccc2c1NC(=O)c1cccs1,729,16.4% (inactive),21.4% (inactive),101%,1.4% (inactive),99.1%,-0.551 (inactive),-2.2e-05 (inactive),0.00536 (inactive),-16.8% (inactive),-27.9% (inactive)
O=C(CN(C(=O)CCC(=O)Nc1nccs1)c1ccccc1F)NCC1CCCO1 (centres undefined),343,-0.8% (inactive),6% (inactive),87.3%,-19.4% (inactive),124%,-0.609 (inactive),-1.3e-06 (inactive),0.00439 (inactive),8.97% (inactive),15.4% (inactive)
CCOC(=O)C1CCN(c2c(Nc3ccc4c(c3)OCCO4)c(=O)c2=O)CC1,789,4.6% (inactive),0.6% (inactive),106%,-129% (inactive),125%,-0.622 (inactive),2.4e-05 (inactive),0.0056 (inactive),44% (inactive),27.5% (inactive)
CCOC(=O)c1sc(NC(=O)C2CC=CCC2C(=O)O)nc1C (centres undefined),406,2.5% (inactive),-2.8% (inactive),97.8%,19.8% (inactive),105%,-0.527 (inactive),5.4e-05 (inactive),0.00721 (inactive),21.8% (inactive),32.8% (inactive)
CCOC(=O)c1c(C)oc2c1c(C(c1ccncc1)N1CCOCC1)c(O)c1ccccc12 (centres undefined),827,-7.9% (inactive),-6.4% (inactive),101%,-21.1% (inactive),107%,-0.594 (inactive),2.5e-05 (inactive),0.00459 (inactive),-6.32% (inactive),-31.2% (inactive)
Cc1nn(C(=O)c2ccoc2C)c(N)c1-c1ccccc1,764,-1.1% (inactive),-13.8% (inactive),132%,-25.3% (inactive),116%,-0.534 (inactive),-4.2e-05 (inactive),0.007 (inactive),-27.9% (inactive),-123% (inactive)
COc1cc(OC)cc(C(=O)N2c3ccc(F)cc3CCC2C)c1 (centres undefined),282,-4.7% (inactive),19% (inactive),83.6%,-85.9% (inactive),103%,-0.524 (inactive),-4.4e-05 (inactive),0.0061 (inactive),12.9% (inactive),21.8% (inactive)
